The values that follow come from PubChem BioAssay (NCI).

Some test systems named below: NCI-H23 lung; NCI-H226 lung; NCI-H322M lung; HOP-62 NSCLC; NCI-H460 lung; HOP-92 NSCLC; NCI-H522 lung; A549/ATCC NSCLC; 786-0 renal; COLO 205 colon.
Holding throughout (test): NCI-60 one-dose screen, 48 h (100 = growth as untreated, 0 = no growth, -100 = all killed)
Conditions in all cases: 10 µM unless noted

Molecules are shown by their SMILES. Compounds without any hit were thinned out: in the full panel of roughly 83,000, 20% have a hit.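 Each cell line was grown in a 96-well plate and treated with one concentration of compound for 48 hours. Values below 10 were considered active.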 Unmarked numbers belong to inactive results. Calls of active or inactive are those of the source.

As for `Cc1ccc(N)c(O)c1`, the growth with NCI-H23 lung was 86.2%; in the assay on NCI-H226 lung, 97.5%; with NCI-H322M lung, 91%; in the assay on HOP-62 NSCLC it was 91.7%; with NCI-H460 lung it was 100%; in the assay with HOP-92 NSCLC it was 68.1%. Further, the growth is 73.8% in the assay on NCI-H522 lung, 85.4% in the assay on A549/ATCC NSCLC, 90.8% in the assay on 786-0 renal and 132% with COLO 205 colon.

For the molecule `C[C@H]1[C@H](C)CC[C@]2(COC(=O)CCC(=O)O)CC[C@]3(C)C(=CC[C@@H]4[C@@]5(C)CCCNC(C)(C)[C@@H]5CC[C@]43C)[C@H]12`, the growth with NCI-H23 lung is 62.8% [100 µM]; with NCI-H226 lung it was 76.3% [100 µM]; in the assay with NCI-H322M lung it was 86.8% [100 µM]; in the assay on HOP-62 NSCLC, 49.1% [100 µM]; with NCI-H460 lung, 66.8% [100 µM]; with HOP-92 NSCLC, -7.31% [100 µM] (active). Moreover, the growth was 53.5% [100 µM] with NCI-H522 lung, 70.9% [100 µM] with A549/ATCC NSCLC, 55.6% [100 µM] with 786-0 renal and 69.1% [100 µM] in the assay with COLO 205 colon.

Regarding `CCCCCCCCCN(CCCCCCCCC)C(C)C(=O)c1ccc2cc(Br)c3ccccc3c2c1` (stereo not given), the growth with NCI-H23 lung is 77.6%; with NCI-H226 lung it was 102%; with NCI-H322M lung, 116%; with HOP-62 NSCLC it was 95.6%; with NCI-H460 lung, 110%; in the assay on HOP-92 NSCLC, 72.8%. Further, the growth is 96.5% in the assay with NCI-H522 lung, 86.1% in the assay with A549/ATCC NSCLC, 90.4% in the assay with 786-0 renal and 81.9% with COLO 205 colon.

For `COc1ccc(/C=C(/C2=NCCN2)n2ccc3ccccc32)cc1`, the growth in the assay with NCI-H23 lung was 100%; with NCI-H226 lung it was 81.5%; in the assay on NCI-H322M lung it was 92%; in the assay with HOP-62 NSCLC it was 97.1%; in the assay on NCI-H460 lung it was 93.1%; with HOP-92 NSCLC, 56.7%. For the same molecule, the growth was 85.9% with NCI-H522 lung, 99.8% in the assay on A549/ATCC NSCLC, 88.8% in the assay on 786-0 renal and 83.9% in the assay on COLO 205 colon.

Consider `COc1ccc(OC)c([N+](=O)[O-])c1C(=O)CNC(C)=O`, for which the growth in the assay on NCI-H23 lung is 105%; in the assay on NCI-H226 lung, 101%; with NCI-H322M lung it was 105%; with HOP-62 NSCLC, 105%; with NCI-H460 lung it was 107%; in the assay on HOP-92 NSCLC it was 89.9%. For the same molecule, the growth with NCI-H522 lung is 95.7%; in the assay on A549/ATCC NSCLC it was 100%; in the assay on 786-0 renal, 103%; in the assay on COLO 205 colon, 114%.

For the molecule `CCOc1ccc(/C=C(\C#N)c2cc3ccccc3[nH]2)cc1`, the growth with NCI-H23 lung was 78.6%; with NCI-H226 lung, 90%; with NCI-H322M lung, 87.1%; with HOP-62 NSCLC it was 54.7%; in the assay with NCI-H460 lung it was 36.2%; in the assay with HOP-92 NSCLC, 87.4%. Also, the growth was 32.8% in the assay on NCI-H522 lung, 38% in the assay with A549/ATCC NSCLC, 89.5% in the assay on 786-0 renal and 49.4% in the assay with COLO 205 colon.

For `O=C(N/N=C1\c2ccccc2-c2cccc(C(=O)O)c21)c1ccc(O)cc1`, the growth was 98.2% with NCI-H23 lung; 89.6% with NCI-H226 lung; 86.4% in the assay with NCI-H322M lung; 93.8% in the assay with HOP-62 NSCLC; 96.6% in the assay on NCI-H460 lung; 78.6% in the assay with HOP-92 NSCLC. Besides, the growth in the assay on NCI-H522 lung was 86.5%; in the assay on A549/ATCC NSCLC it was 95.8%; in the assay on 786-0 renal it was 97.5%; in the assay on COLO 205 colon it was 107%.

Take `COc1ccc(OC)c(NC=O)c1`: the growth was 101% in the assay on NCI-H23 lung; 103% in the assay with NCI-H226 lung; 111% with NCI-H322M lung; 98.1% in the assay with HOP-62 NSCLC; 105% in the assay on NCI-H460 lung; 101% in the assay on HOP-92 NSCLC. Moreover, the growth in the assay with NCI-H522 lung is 103%; with A549/ATCC NSCLC it was 105%; with 786-0 renal it was 104%; in the assay with COLO 205 colon, 108%.

For the molecule `Cn1cc(-c2nnc(-c3cn(C)c4ncc(Br)cc34)o2)c2ccccc21`, the growth with NCI-H23 lung is 90.4%; with NCI-H226 lung it was 93%; with NCI-H322M lung, 97.7%; in the assay with HOP-62 NSCLC it was 82.5%; with NCI-H460 lung, 98.2%; in the assay on HOP-92 NSCLC, 77.1%. Moreover, the growth in the assay on NCI-H522 lung was 57.3%; with A549/ATCC NSCLC it was 87.4%; in the assay on 786-0 renal, 105%; in the assay with COLO 205 colon it was 76%.

Take `COc1ccc2nc3c(cc2c1)C(=O)CC(C(F)(F)F)C3` (stereo not given): the growth is 50.5% in the assay on NCI-H23 lung; 39.8% in the assay with NCI-H226 lung; 37.4% in the assay with NCI-H322M lung; 47.7% in the assay on HOP-62 NSCLC; 10.5% in the assay with NCI-H460 lung; 66.2% in the assay on HOP-92 NSCLC. The growth in the assay with NCI-H522 lung is 31.1%; in the assay with A549/ATCC NSCLC it was 39.3%; with 786-0 renal it was 53.7%; in the assay with COLO 205 colon it was 9.86% (active).

As for `CCOc1cc(/C=N\NC(=O)N/N=C/c2ccc(O)c(OCC)c2)ccc1O`, the growth in the assay with NCI-H23 lung was 33%; in the assay with NCI-H226 lung, 55.5%; in the assay with NCI-H322M lung, 50.7%; in the assay with HOP-62 NSCLC it was 38.9%; with NCI-H460 lung, 11.8%; with HOP-92 NSCLC, 80.7%. The growth in the assay on NCI-H522 lung is -18.6% (active); in the assay on A549/ATCC NSCLC it was 59.4%; with 786-0 renal, 28.6%; with COLO 205 colon, 42.7%.

Consider `O=C(CSc1nc2ccc([N+](=O)[O-])cc2[nH]1)Nc1ccc(F)c(Cl)c1`, for which the growth is -7.69% (active) with NCI-H23 lung; 7.74% (active) in the assay on NCI-H226 lung; 37.1% with NCI-H322M lung; 35% in the assay with HOP-62 NSCLC; 11.1% in the assay with NCI-H460 lung; -36.9% (active) in the assay with HOP-92 NSCLC. Moreover, the growth with NCI-H522 lung was -3.92% (active); in the assay on A549/ATCC NSCLC it was 23.4%; with 786-0 renal, 21.9%; in the assay on COLO 205 colon, 24.7%.

As to `O=C(N/N=C/c1c(Cl)cccc1Cl)c1cccc(Nc2ccnc(C(F)(F)F)c2)c1`, the growth is 89.7% with NCI-H23 lung; 78.7% in the assay with NCI-H226 lung; 108% in the assay on NCI-H322M lung; 86.6% in the assay on HOP-62 NSCLC; 82.1% in the assay with NCI-H460 lung; 60.5% in the assay with HOP-92 NSCLC. Also, the growth in the assay on NCI-H522 lung is 87%; in the assay with A549/ATCC NSCLC it was 107%; with 786-0 renal it was 81.9%; in the assay with COLO 205 colon it was 89.4%.
